Hits are enriched below; roughly 4.6% of the tested compounds scored in any of these assays.
D1 agonist: activates the human D1 dopamine receptor. HEK293 T-REx D1 cells, calcium flux, agonist mode. activation, % at 2 µM. 360,000 compounds, 1% hits. AID 504660
Target sequence (P21728 whole entry, looked up): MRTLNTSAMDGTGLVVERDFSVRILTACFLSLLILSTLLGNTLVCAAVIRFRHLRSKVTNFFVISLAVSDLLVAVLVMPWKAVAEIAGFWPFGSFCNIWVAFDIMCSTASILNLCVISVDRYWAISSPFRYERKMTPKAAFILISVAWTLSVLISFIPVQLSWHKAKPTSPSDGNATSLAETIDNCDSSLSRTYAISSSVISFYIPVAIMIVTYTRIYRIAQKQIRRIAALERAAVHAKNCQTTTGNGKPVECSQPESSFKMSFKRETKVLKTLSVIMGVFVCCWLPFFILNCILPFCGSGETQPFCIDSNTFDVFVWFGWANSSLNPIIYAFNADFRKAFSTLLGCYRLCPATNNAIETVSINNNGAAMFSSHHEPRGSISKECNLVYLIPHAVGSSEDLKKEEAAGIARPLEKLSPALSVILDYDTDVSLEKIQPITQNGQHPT
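Agonism was scored from calcium flux recorded over 180 s (1 read/s) after pintool compound addition, following a 10-cycle baseline. Cells were inducible force-coupled HEK293 TREx D1, plated overnight at 30 C and loaded with no-wash calcium dye.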
D1 antagonist: antagonists of human D1 dopamine receptor | activity change, negative = inhibition, % at 10 µM | HEK293 TREx D1 cells, calcium flux, dopamine EC80; hits give low values | P21728 | 360,000 compounds, 3.2% hits; in the data active means activity change below about -30%
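Allosteric or orthosteric antagonism assessed as attenuation of the calcium response to EC80 dopamine, added 180 s after compound, in induced HEK293 Trex D1 cells loaded with no-wash calcium dye.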
TRHR agonist: agonists of human TRH receptor. AID 493084. 360,000 compounds, 0.18% hits. P34981. TRHR cells, calcium flux fluo-8, FDSS agonist mode. activation, % at 2 µM
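Steps: seed TRHR cells overnight; add fluo-8 no-wash Ca dye, RT 30 min–1.5 h; record 10 s baseline; pin-transfer compounds; monitor fluorescence 1 cycle/s for the agonist window. Calcium increases flag candidate agonists.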
D1 potentiator: potentiators of human D1 dopamine receptor; potentiation, % at 10 µM; HEK293 TREx D1 cells, calcium flux, dopamine EC20 potentiation; AID 504651; 360,000 compounds, 0.036% hits; in the data active means potentiation above about 30%
TRHR enhancer: allosterically enhances the human TRH receptor. TRHR cells, fluo-8 calcium fluorescence, EC20 TRH enhancement. enhancement, % at 2 µM. 360,000 compounds, 0.66% hits; in the data active means enhancement above about 30%
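TRHR-expressing cells loaded with fluo-8 calcium dye were read kinetically (ex 480/em 530) during compound addition, then stimulated with an EC20 of TRH (10 nM final). Enhancement of the Gq-mediated intracellular calcium response was scored.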
Large screens that a line does not name were inactive; ! = not confirmed by another sample. Unless noted, no stated cut-off is given here; in the data, active means activation above about 30%; inactive means the rest.

COc1ccc(Cl)cc1NC(=O)CSc1nc(-c2ccccc2)c2ccccc2n1	none
COc1ccc(C)cc1NC(=O)c1cc2c(s1)-c1ccccc1SC2	D1 antagonist -32.4
COc1ccc(CN2CCC(CO)(CCOc3ccccc3)CC2)c(OC)c1C	D1 agonist 66.4, D1 antagonist -30.7
COc1ccc(N2C(=O)NC(NS(=O)(=O)c3ccc(NC(C)=O)cc3)(C(F)(F)F)C2=O)cc1 (stereo not given)	D1 antagonist -50.8!
CCOC(=O)c1nnn(CC(=O)NC(=O)Nc2ccc(F)cc2)c1C(=O)OCC	D1 agonist 42.3!
CN1CCN(C(=O)c2ccc(CS(=O)Cc3ccc(Cl)cc3)o2)CC1 (stereo not given)	D1 antagonist -34.0
O=C(NNC(=O)c1ccccc1[N+](=O)[O-])Nc1ccc(Cl)cc1	none
Cc1ccc(-n2ncc3c(NCCc4ccc(S(N)(=O)=O)cc4)ncnc32)cc1	D1 antagonist -48
CCN(CC)CCNC(=O)c1ccc(NC(=O)c2cn(-c3ccccc3)nc2-c2cccs2)cc1	D1 antagonist -81
Cc1ccccc1-c1cc2nc(C)c(C)c(=O)n2[nH]1	D1 antagonist -33
CC1=Nc2cc(C(=O)N3CCCCC3)ccc2Sc2ccc(C)cc21	D1 antagonist -44!
Cc1ccc(NC(=O)C(=O)NCC(c2cccnc2)N2CCN(Cc3ccccc3)CC2)cc1C (stereo not given)	none
Cc1ccc(NC(=O)N2CCc3c([nH]c4ccccc34)C2c2ccccc2F)c(Cl)c1 (stereo not given)	none
CC(=O)OCC(=O)c1c[nH]c2ccccc12	none
OC(CNCc1ccc(-c2ccccc2)cc1)c1ccccc1 (stereo not given)	D1 agonist 56
CC1=[N+](C)c2ccc3ccccc3c2C1(C)C	TRHR enhancer 35
Cc1csc2nc(COC(=O)c3ccc(NC(=O)c4ccccc4Br)cc3)cc(=O)n12	none
C/C=C(/C)C(=O)Nc1cccc(C2=NOC3(C2)C[C@@H](C(N)=O)N(C(=O)CC)C3)c1 (stereo not given in full)	none
Cc1ccccc1CSc1cn(CC(=O)N2CCCCCC2)c2ccccc12	none
N#C/C(=C\c1ccc[nH]1)C(=O)Nc1ccccc1F	D1 antagonist -31.2
COc1ccc(CN2CC(C(=O)NCCCN3CCCC(C)C3)CC2=O)cc1 (stereo not given)	none
NCCCCCc1cn([C@@H](CO)C(=O)NCCCCCCCCCCC(=O)N2CCNCC2)nn1	D1 antagonist -31.6
COCCCNC(=O)c1cc2c(=O)n3cccc(C)c3nc2s1	D1 antagonist -33!
COc1ccccc1CNC(=O)c1cn(C)c2ccc(S(=O)(=O)N(C)C3CCCCC3)cc2c1=O	D1 antagonist -36.7
CCOC(=O)c1c(NC(=O)/C=C/c2ccc(C)cc2)sc2c1CCCC2	D1 agonist 39
CCc1ccc(NC(=O)c2ccc(F)c(S(=O)(=O)N3CCC(C)CC3)c2)cc1	none
Cc1ccc(O)c(NC(=O)CCSc2nc(-c3ccco3)cc(C(F)(F)F)n2)c1	none
CN(C)CCCNC(=O)c1ccc(-c2nc(-c3ccc(Cl)cc3)cs2)cc1	D1 antagonist -59
O=C(CNC(=O)c1ccccc1)OC(Cc1ccccc1)C(=O)Nc1cc(C(F)(F)F)ccc1Cl (stereo not given)	none
Cc1ccc(CCNc2ncnc3onc(-c4ccc(Cl)cc4)c23)cc1	none
Cc1ccc(NC(=S)Nc2ccc(OC(F)F)c(Cl)c2)cc1Cl	none
O=c1cc(C(F)(F)F)[nH]c2c(C(F)(F)F)cccc12	D1 agonist 32
COc1cccc(C(=O)Nc2cccc(C(=O)OCc3cc(=O)n4nc(C5CC5)sc4n3)c2)c1	none
Cc1ccccc1NC(=O)c1cccc(N2C(=O)C3CCCCC3C2=O)c1 (stereo not given)	D1 antagonist -30
O=C(CNC(=O)C1CCCCCC1)OC(C(=O)Nc1cc(C(F)(F)F)ccc1Cl)c1ccccc1 (stereo not given)	none
O=C(NCCCn1ccnc1)c1cc(-c2ccc(Cl)cc2)nc2ccccc12	D1 antagonist -39
CCCN(CCC)CCCNC(=O)C1CCN(c2nc3ccc(CC)cc3s2)CC1	D1 agonist 30, D1 antagonist -31
CCOC(=O)C1CCN(S(=O)(=O)Cc2ccccc2)CC1	none
Cc1oc2ncnc(N3CCOCC3)c2c1C(=O)Nc1ccc(Br)cc1F	none
Cc1ccc(C(=O)/C=C/c2cc(Br)cc(Br)c2O)o1	D1 agonist 43
COCCCNC(=O)CSc1nc(-c2ccc(OC)cc2)[nH]c1-c1ccc(OC)cc1	none
CC(C)(C)C(=O)N1CCN(c2ccc(NC(=O)c3ccc4c(c3)OCCO4)cc2)CC1	D1 antagonist -30
O=C(Nc1cc(Cl)cc(Cl)c1)C1CCC(=O)N1Cc1ccccc1Cl (stereo not given)	TRHR enhancer 40.3
CCOc1ccc(N2C(=O)CC(NC3CCN(C(=O)c4cccc(Cl)c4)CC3)C2=O)cc1 (stereo not given)	none
O=C(CNC(=O)c1ccc(Cl)cc1Cl)OCC(=O)N1CCCC1	none
COc1ccc(CNC(=O)CCc2c(C)c3cc4c(C)c(C)oc4cc3oc2=O)cc1OC	none
CCc1cccc(NC(=O)Nc2cccs2)c1	none
CCOC(=O)CSc1nnc(CNC(=O)c2ccc(S(=O)(=O)N3CCOCC3)cc2)n1C	none
Cc1ccc(NC(=O)C2CCCN(S(=O)(=O)c3ccc4c(c3)oc(=O)n4C)C2)cc1Cl (stereo not given)	D1 antagonist -31
CC(C)OCCCNC(=O)c1ccc2c(c1)N(Cc1c(F)cccc1Cl)C(=O)c1ccccc1S2	none
CCN1CCN(C(=O)c2ccc3c(c2)N(Cc2ccccc2F)C(=O)c2ccccc2S3=O)CC1 (stereo not given)	none
CCN1CCC(N(Cc2cccc(OC)c2)C(=O)Nc2cccc(C(F)(F)F)c2)CC1	none
CCc1cccc(CN2CCC(CNC(=O)Nc3ccc(Cl)cc3)CC2)c1	D1 agonist 39, D1 antagonist -44
COc1ccc(C(CCNCc2ccc(F)cc2)c2ccc(F)cc2)cc1 (stereo not given)	D1 agonist 46
Cc1ccc(-c2noc(CCCC(=O)N3CCOCC3)n2)cc1	none
COc1cccc(-c2ccc3c(N)c(C(=O)c4ccc(Br)cc4)sc3n2)c1	D1 agonist 81
COc1ccc(C(=O)NCCn2cc(SCc3ccc(C(F)(F)F)cc3)c3ccccc32)cc1OC	none
O=C(NCCCl)c1ccc(OCc2ccccc2)cc1Cl	D1 agonist 57

High-throughput results (PubChem)
